SW480 rereplic: DNA re-replication induction in SW480 cells; SW480 DNA re-replication, Hoechst DNA content imaging, 48 h; Potency, µM (highest dose often 46.1 µM), for the others: top-dose re-replication activation, actives largely listed as activators; 340,000 tested, 1.8% active; AID 624297; further: % of control where 0% means no effect; nearly all actives have a fitted effect of over 55% in size
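Quantitative HTS format with DMSO vehicle controls; 48 hr drug incubation at 37 C, then 40 min Hoechst staining and scanning imager measurement at 405 nm excitation.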
RORg inh: inhibitors of mouse ROR gamma transcriptional activity | Drosophila S2 Gal4-RORgamma UAS-luciferase reporter, 20 h | Potency, µM (titrated, usually from 53.6 µM), for inactives: at the highest dose activity change, negative = inhibition, actives largely listed as inhibitors | 310,000 tested, 5.4% active; further: on the % scale 0 is the no-effect control and ±100 the full control effect; nearly all actives have a fitted effect of over 60% in size
Target sequence (P51450 whole entry, looked up, the tested form may be a part): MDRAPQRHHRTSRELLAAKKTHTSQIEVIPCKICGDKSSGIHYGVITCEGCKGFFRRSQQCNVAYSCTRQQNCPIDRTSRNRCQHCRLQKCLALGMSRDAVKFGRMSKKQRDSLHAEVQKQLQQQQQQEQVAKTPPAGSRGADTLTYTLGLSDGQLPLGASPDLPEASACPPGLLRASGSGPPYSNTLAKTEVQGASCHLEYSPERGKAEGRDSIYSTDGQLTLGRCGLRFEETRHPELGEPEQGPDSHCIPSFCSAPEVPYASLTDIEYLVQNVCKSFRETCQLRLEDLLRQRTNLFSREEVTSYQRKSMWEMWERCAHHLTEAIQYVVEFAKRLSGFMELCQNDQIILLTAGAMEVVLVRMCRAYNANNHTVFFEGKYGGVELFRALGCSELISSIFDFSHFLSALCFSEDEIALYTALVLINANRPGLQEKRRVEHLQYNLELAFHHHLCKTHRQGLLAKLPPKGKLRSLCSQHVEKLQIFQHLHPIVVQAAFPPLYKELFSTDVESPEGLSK
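In this cell-based reporter format, copper sulfate (700 uM final) drives Gal4–ROR gamma fusion expression from a metallothionein promoter in Drosophila Schneider cells; compounds preincubated 1 hr, reporter read after 20 hr at ambient temperature.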
MCF10A rerep: DNA re-replication induction in MCF 10a cells; AID 624296; MCF 10A DNA re-replication, Hoechst nuclear intensity, 48 h; 350,000 tested, 2.9% active; Potency, µM (doses to about 46.1 µM), for inactives: top-dose activity, positive = re-replication, most hits filed as activators; further: % of control where 0% means no effect; nearly all actives have a fitted effect of over 50% in size
VP16 counter: inhibits Gal4-VP16 luciferase reporter, ROR gamma counter-screen. 310,000 tested, 3.5% active. Potency, µM (titrated, usually from 53.6 µM), for the others: at the highest dose activity, negative = inhibition, actives largely listed as inhibitors. Drosophila S2 Gal4-VP16 UAS-luciferase, luminescence, 20 h;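 further: Gal4-VP16 expression switched on by copper sulfate through the metallothionein promoter; on the % scale 0 is the no-effect control and ±100 the full control effect; nearly all actives have a fitted effect of over 50% in size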
ELG1 repair inh: ELG1-dependent DNA repair inhibition; HEK293T ELG1-luciferase reporter, luminescence, 16 h; DNA damage induced by 5-fluorouridine; Potency, µM (titrated, usually from 46.1 µM), for the others: at the highest dose activity change, negative = inhibition, usual class: inhibitors; 330,000 tested, 2.3% active; AID 504467; further: on the % scale 0 is the no-effect control and ±100 the full control effect; nearly all actives have a fitted effect of over 55% in size
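Cells (2,000 per well) received 5-fluorouridine plus test compound or DMSO and were incubated 16 hr at 37 °C, 5% CO2. Luciferase activity was read by luminescence 30 min after ONE-Glo addition; signal suppression marked inhibition of damage-induced ELG1 function.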
* = called active by the depositor; ! = repeats disagree; [ ] = remark or other dose. Hits are enriched below; roughly 10% of the tested compounds scored in any of these assays. The call rests on the fitted dose curve; in most records, active means well fitted curve in the direction sought with a large enough effect; inconclusive means small, poorly fitted or top-dose-only effect, or another doubt; inactive means no such curve, though single readings can be large; an effect the other way counts as inactive or inconclusive. Potency means the concentration at half of the fitted maximal effect.

For CCN(CC)S(=O)(=O)c1cccc(C(=O)NCC2CCCO2)c1 (stereo not given) the results were SW480 rereplic inconclusive, RORg inh 5%, MCF10A rerep 23µM*, VP16 counter -2% and ELG1 repair inh -28%.
For O=C(O)c1ccc(-c2cccc(Cl)c2)o1 the results were SW480 rereplic 2% and MCF10A rerep 6%.
For OCCc1ccc(O)c(-n2nc3ccccc3n2)c1 the results were SW480 rereplic -3%, RORg inh 4%, MCF10A rerep -3%, VP16 counter 6% and ELG1 repair inh inconclusive.
For COc1cc([N+](=O)[O-])cc(/C=N/NC(=O)c2ccc(C)nc2)c1O the results were RORg inh 0.89µM*, MCF10A rerep 15µM*, VP16 counter 0.63µM* and ELG1 repair inh -11%.
`NC(=S)N/N=C1\CC(n2nnn(-c3cccc(Cl)c3)c2=S)C2COC1O2` (stereo not given) gave SW480 rereplic -2%, RORg inh 4µM*, MCF10A rerep -6%, VP16 counter inconclusive and ELG1 repair inh -11%.
For Cc1cccc(/C=N/NC(=O)Cn2nccc2C)n1 the results were SW480 rereplic 2%, RORg inh inconclusive, MCF10A rerep 0%, VP16 counter -4% and ELG1 repair inh 2%.
For Oc1ccc(Br)cc1/C=N/n1c(COc2ccccc2)n[nH]c1=S the results were SW480 rereplic -10%, RORg inh 10µM*, MCF10A rerep inconclusive, VP16 counter inconclusive and ELG1 repair inh 0%.
Cc1ccc(C(=O)N/N=C\c2ccccc2[N+](=O)[O-])cn1 was read as SW480 rereplic 0%, RORg inh 10µM*, MCF10A rerep -3%, VP16 counter inconclusive and ELG1 repair inh inconclusive.
For O=C(Nc1ccc2c(c1)OCCO2)C(=O)c1c[nH]c2ccccc12 the results were SW480 rereplic 4.6µM*, RORg inh 2.5µM*, MCF10A rerep 9.2µM*, VP16 counter 3.2µM* and ELG1 repair inh inconclusive.
Clc1ccc(-c2ccc(/C=N/Nc3nncc(-c4ccccc4)n3)o2)cc1 was read as SW480 rereplic -3%, RORg inh 0.79µM*, MCF10A rerep -2%, VP16 counter 0.79µM* and ELG1 repair inh 11%.
Screening CCn1cc(C(=O)NCC(OC)OC)c(=O)c2cc(S(=O)(=O)N(C)C3CCCCC3)ccc21 returned SW480 rereplic -22%, RORg inh 1%, MCF10A rerep 2%, VP16 counter 19% and ELG1 repair inh 9.2µM*.
O=C(Cn1nc2ccccc2n1)N/N=C/c1ccc(F)cc1 was read as SW480 rereplic -6%, RORg inh 24%, MCF10A rerep 4%, VP16 counter 1% and ELG1 repair inh 23%.
For COc1ccc(CNC(=O)Cn2cc(C(F)(F)F)ccc2=O)cc1OC the results were SW480 rereplic -5%, RORg inh 4%, MCF10A rerep -3%, VP16 counter 2% and ELG1 repair inh -1%.
COc1ccccc1N(CC(=O)NCc1ccccc1C)S(=O)(=O)c1ccc(C)cc1 was read as SW480 rereplic 27%, RORg inh inconclusive, MCF10A rerep 4%, VP16 counter -13% and ELG1 repair inh inconclusive.
For Cn1cccc1C(=O)N1CCC2(CCCN(Cc3nccs3)C2)CC1 the results were RORg inh 28% and VP16 counter 14%.
`CC(C)(C)c1ccc(/C=N/NC(=S)Nc2cccnc2)cc1` gave RORg inh 0.18µM*, VP16 counter 1.3µM* and ELG1 repair inh -28%.
`O=C(c1nnsc1S(=O)c1ccc(Cl)cc1)N1CCOCC1` (stereo not given) gave SW480 rereplic 3%, RORg inh 1.1µM*, MCF10A rerep 18%, VP16 counter 3.5µM* and ELG1 repair inh inconclusive.
`CC(C)(C)C1=CC(O)(c2ccccc2)C=C(C(C)(C)C)C1=O` gave SW480 rereplic -1%, RORg inh 10%, MCF10A rerep 5.2µM*, VP16 counter inconclusive and ELG1 repair inh 1%.
Fc1c(F)c(F)c(SCn2cc(Br)cn2)c(F)c1F was read as SW480 rereplic 7%, MCF10A rerep 1% and ELG1 repair inh 0%.
For CCOc1ccccc1NC(=O)C1CCCCN1S(=O)(=O)c1ccc(F)cc1 (stereo not given) the results were SW480 rereplic 2%, RORg inh 9%, MCF10A rerep inconclusive, VP16 counter -2% and ELG1 repair inh -19%.
`CCN(CC)C(=O)COc1c(-c2ccco2)oc2ccccc2c1=O` gave SW480 rereplic -7%, RORg inh 5%, MCF10A rerep inconclusive, VP16 counter -10% and ELG1 repair inh inconclusive.
`CCOC(=O)N1CCC(NC(=O)CS(=O)(=O)Cc2nc(-c3cccc(OC)c3)oc2C)CC1` gave SW480 rereplic 2%, RORg inh 26%, MCF10A rerep -6%, VP16 counter -9% and ELG1 repair inh inconclusive.
Screening Cc1cccc(NC(=O)c2ccc(S(=O)(=O)NCc3cccnc3)cc2)c1 returned SW480 rereplic -4%, RORg inh 25%, MCF10A rerep -1%, VP16 counter 6% and ELG1 repair inh 15µM*.
For Cc1nc2cc(NC(=O)Nc3nccs3)ccc2n1C the results were SW480 rereplic -16%, RORg inh inconclusive, MCF10A rerep 4%, VP16 counter 10µM* and ELG1 repair inh inconclusive.
For CNc1ccccc1C(C)(C)c1cc(-c2cccc(Br)c2)no1 the results were SW480 rereplic 26%, RORg inh inconclusive, MCF10A rerep 15µM*, VP16 counter 16µM* and ELG1 repair inh 9.2µM*.
CCn1c(SCC(=O)N/N=C/c2ccc(C)o2)nnc1-c1ccc(C(C)(C)C)cc1 was read as SW480 rereplic -1%, RORg inh inconclusive, MCF10A rerep inconclusive, VP16 counter inconclusive and ELG1 repair inh -11%.
C=CCNc1nc(S(=O)Cc2ccc(C)cc2)nc2c1CCCC2 (stereo not given) was read as SW480 rereplic -13%, RORg inh 17%, MCF10A rerep 18%, VP16 counter -10% and ELG1 repair inh -27%.
`N#CC(C#N)=C(Nc1ccc(F)cc1)SCc1cccc(Br)c1` gave SW480 rereplic inconclusive, RORg inh inconclusive, MCF10A rerep 3.3µM*, VP16 counter 7.9µM* and ELG1 repair inh inconclusive.
O=C(O)/C=C/C(=O)NNC(=O)c1ccccc1Br was read as SW480 rereplic -3%, RORg inh 11µM*, MCF10A rerep -28%, VP16 counter -16% and ELG1 repair inh 13%.
